A short description of assay [1]: TAMU_HCS_1.5hr_SingleDonor1434_Cytotoxicity: Cytotoxicity Assessment using High-content Screening (HCS) Fluorescent Imaging for the Texas A&M University (TAMU) 1.5-hr Human Induced Pluripotent Stem Cell (iPSC)-derived Cardiotoxicity Assay (AID 2284234). In short, it runs like this:
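Nuclear counts from Hoechst 33342 imaging define cytotoxicity here, with EC10 (10% cell-count loss relative to DMSO) as point of departure. iPSC cardiomyocytes received 0.2-100 uM test chemical in 0.5% DMSO for 1.5 h at 37 C.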

Assay [2] in a line: TAMU_PeakParms_SingleDonor1434_QT: Texas A&M University (TAMU) 1.5-hr Human Induced Pluripotent Stem Cell (iPSC)-derived Cardiomyocytes Calcium (Ca+2) Flux Assay for Cardiotoxicity: QT (decay-rise ratio) (AID 2284235). In short, it runs like this:
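Decay/rise ratio of calcium-flux fluorescence scored after 90 min exposure (37C) of donor 1434 iPSC cardiomyocytes to 0.2–100 uM (0.5% DMSO). Beat-cessation and severe-notch points removed; POD is EC05, a 5% rise over DMSO.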

Molecules are shown by their SMILES. Records with an inconclusive call do not appear. Activity calls are given as the source filed them. Rule for the calls: active = hit-call score of the fitted dose curve at least 0.9, where 1 is the maximum; inconclusive = response in the unintended direction; inactive = score below 0.9.

As to `CCOCN(C(=O)CCl)c1c(C)cccc1CC`, in assay [1], the concentration at half-maximal activity (AC50) was 81.6 µM (active). On to `O=S1OCC2C(CO1)C1(Cl)C(Cl)=C(Cl)C2(Cl)C1(Cl)Cl` (centres undefined), for which the call in assay [1] and in assay [2] was inactive. For `CN1CSC(=S)N(C)C1`, the outcome in assay [2] was inactive.

The record behind these values is PubChem BioAssay (EPA / NIEHS).
